Screens (PubChem BioAssay)
Sampled rows, rich in hits. Any-hit rate of the full collection: about 0.51%.
FMDV antiviral = Primary qHTS Assay for Foot and Mouth Disease Virus Antivirals against NCGC Sytravon and CBC Compound Libraries: Firefly Luciferase Signal; FMDV antiviral cell assay, firefly luciferase signal; Potency, µM (top dose mostly 57.5 µM), for inactives: at the top dose activity change, negative = inhibition, actives largely listed as inhibitors; 120,000 tested, 0.23% active; AID 1745856, 2022; note: nearly all actives have a fitted effect of over 60% in size
FMDV Renilla = Primary qHTS Assay for Foot and Mouth Disease Virus Antivirals against NCGC Sytravon and CBC Compound Libraries: Renilla Luciferase Signal; 120,000 tested, 0.32% active; Potency, µM (top dose mostly 57.5 µM), for the others: at the top dose activity change, negative = inhibition, usual class: inhibitors; AID 1745857, 2022; FMDV replicon cells, Renilla luciferase signal; note: nearly all actives have a fitted effect of over 55% in size
The depositor's hits bear a star; ? = inconclusive. Calls come from the whole dose curve. % is set by controls: 0 for no effect and ±100 for the full control effect; potency is the fitted concentration of half-maximal effect.

SMILES | FMDV antiviral | FMDV Renilla
Cc1cccc(-c2cc(C(=O)NC3CCCC3)c3ccccc3n2)c1 | 39% | 52%
CC(C(=O)Nc1cccc(Cl)c1Cl)N1CCN(c2ccccc2O)CC1 (stereo unspecified) | -16% | -5%
c1ccc(Cn2ncc3c2CCCC3NCc2cscn2)cc1 (stereo unspecified) | -8% | -12%
Cc1ccc(C(C)C)c(OCC(O)Cn2cnc3c2c(=O)n(C)c(=O)n3C)c1 (stereo unspecified) | 25µM* | 25µM*
CCOc1ccccc1NC(=O)C(C)Oc1ccc(-n2cnnn2)cc1 (stereo unspecified) | -10% | 5%
O=C(CN1CCN(c2ccc(C(F)(F)F)cn2)CC1)NC1CCCCC1 | 28µM* | ?
COc1ccc(C(=O)Nc2ccc(S(=O)(=O)N(Cc3ccccc3)c3ccccc3)cc2)cc1 | 5µM* | 5µM*
O=C(CSc1cnc2ccccc2n1)c1ccc2c(c1)OCCO2 | 13% | 0%
CCN(CC)CCCNc1oc(-c2ccco2)nc1S(=O)(=O)c1ccc2c(c1)OCCO2 | 11% | 25%
Cc1cccc(-n2nnnc2S(C)(=O)=O)c1 | 28µM* | ?
O=C(Nc1cccc(Cl)c1)c1cnc2ccccc2n1 | 178% | -5%
